In PubChem BioAssay AID1510 (The Scripps Research Institute Molecular Screening Center, 2009) one finds inhibition data, which are given here for 5 compounds.

Out of some 220,000 compounds screened, about 570 (0.26%) were called active. Many of the other results were omitted from the sample, so actives are more common in it than they were. Unmarked numbers belong to inactive results. Cut-off read from the data, not from the text of the source: active = inhibition above about 29%; inactive = the rest.

For this assay, the target named is Sphingosine 1-phosphate receptor 4 (Homo sapiens) (UniProt O95977). Kind of assay: blockers of human S1P4 receptor – cell-based, primary screen (AID 1510).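 Note: 0% = wells stimulated with agonist and 100% = vehicle wells without agonist.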 The following applies: S1P4-expressing cells, antagonist mode, reporter read-out; at 4.98 µM; active compounds read high.
Sphingosine 1-phosphate receptor 4 (Homo sapiens), sequence (O95977 whole entry, looked up): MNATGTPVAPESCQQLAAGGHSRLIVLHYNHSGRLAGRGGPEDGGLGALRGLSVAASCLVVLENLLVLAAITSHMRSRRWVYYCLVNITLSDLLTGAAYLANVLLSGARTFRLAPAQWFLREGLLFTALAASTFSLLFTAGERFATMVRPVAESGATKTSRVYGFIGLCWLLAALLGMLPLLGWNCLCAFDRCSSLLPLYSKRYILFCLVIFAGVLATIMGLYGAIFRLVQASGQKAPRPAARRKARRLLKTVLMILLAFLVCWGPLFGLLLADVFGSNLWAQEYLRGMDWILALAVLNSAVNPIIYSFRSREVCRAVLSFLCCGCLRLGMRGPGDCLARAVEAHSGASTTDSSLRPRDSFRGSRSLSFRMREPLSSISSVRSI
`CN(C)CC1Oc2ccccc2OC1(O)c1ccccc1` (stereo not given): the inhibition (in general, the change of the read-out against control, counted positive when it falls) was 66% (active).
Turning to `COP(=O)(NS(=O)(=O)c1ccccc1)OC`, the inhibition is -0.89%.
The figure for `O=C(COC(=O)Cc1ccccc1)Nc1ccc(F)cc1` is -14%.
Consider `CN1CCN(Cc2ccc(OC(F)(F)F)cc2)CC1`, for which the inhibition is -5.02%.
The value for `Cc1ccc(-c2nn(CCC#N)cc2C(=O)O)cc1C` was -15.8%.
